PLCb3 inh: PLC-beta3 (human) inhibition, primary screen; Q01970; Purified PLC-beta3, fluorogenic substrate, fluorescence; inhibition, % at 12.2 µM; hit rate 0.18% among 370,000; AID 720704; in the data active = inhibition above about 11%;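 note: 0% = median of compound wells on plate and 100% = full blocker control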
LEDGF integ inh: blocks HIV-1 LEDGF/p75-dependent DNA integration; TR-FRET IN-LEDGF/p75 DNA integration, Eu/Cy5; inhibition, % at 3.7 µM; hit rate 0.64% among 370,000;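 active = inhibition above the screen-wide mean plus 3 SD, cut at about 13% in these data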;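 note: signal is the Cy5 over europium emission ratio at 671 and 618 nm; 0% = plate median of compound wells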
PLC-gamma1 inh: blocks human PLC-gamma1 enzyme activity; inhibition, % at 12.2 µM; P19174; purified PLC-gamma1, fluorogenic substrate, fluorescence; AID 720700; hit rate 0.84% among 370,000; in the data active = inhibition above about 9.5%
MBD2 inh: blocks human MBD2 binding to methylated DNA; Q9UBB5; inhibition, % at 4.4 µM; TR-FRET, MBD2 binding to methylated oligonucleotide; hit rate 0.31% among 370,000; in the data active = inhibition above about 13%
UHRF1 MBD2 ctr: human UHRF1 methylated DNA binding inhibitors | Q96T88 | UHRF1 binding to methylated oligo, TR-FRET | hit rate 0.75% among 370,000 | inhibition, % at 4.4 µM | AID 687016; in the data active = inhibition above about 21%;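 note: UHRF1 SRA domain binding a hemimethylated CpG hairpin DNA probe; 0% = median of test compound wells and 100% = reference inhibitor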
IN multimer act: counter-screen for LEDGF/p75 integration inhibitors: HIV-1 integrase multimerization activators. shares compounds with LEDGF integ inh. AID 1053131. TR-FRET HIV-1 integrase multimerization, biochemical. activation, % at 7.7 µM. hit rate 17% among 2,000; in the data active = activation above about 8.9%
TRFRET interf: TR-FRET optical interference, LEDGF/p75 integration counter-screen; shares compounds with LEDGF integ inh; TR-FRET optical interference counterscreen, HIV-1 IN multimerization; inhibition, % at 7.7 µM; 2,000 tested, under 10 active; AID 1053135;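 active = inhibition above the mean over all tested compounds plus 3 SD, which no compound reached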;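 note: 0% = integrase with antibodies and DMSO and 100% = antibodies without integrase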
LEDGF integ conf: confirmation of HIV-1 LEDGF/p75-dependent integration inhibitors. TR-FRET LEDGF/p75-dependent HIV-1 integration, biochemical. shares compounds with LEDGF integ inh. hit rate 36% among 2,000. inhibition, % at 3.7 µM; in the data active = inhibition above about 14%
The depositor's hits bear a star; i = inactive; x = not tested or not shown. In the library only some 2.3% were active in any assay of this set; here they are far more common.

SMILES	PLCb3 inh	LEDGF integ inh	PLC-gamma1 inh	MBD2 inh	UHRF1 MBD2 ctr	IN multimer act	TRFRET interf	LEDGF integ conf
COc1ccccc1NC(=O)CSCC(=O)N1c2ccccc2CCc2ccccc21	-5.4	13.4*	4.5	-0.2	4.7	0.5	-1.5	-2.4
COc1ccc(N(CC(=O)Nc2ccccc2OC)S(=O)(=O)c2ccccc2)cc1Cl	-8.5	1.6	0.6	-3.1	-1.8	x	x	x
N=C1/C(=C\c2ccc(SCc3ccco3)o2)C(=O)N=C2SC=NN12	-76.2	49.2*	-57.5	11.9	50.8*	7.7	-39.0	50.0*
COC(=O)C1=NN(C(C)=O)C2(CC(=O)N(c3cccc(C)c3)C2=O)C1 (centres undefined)	3.3	-1.4	0.9	1.9	1.3	x	x	x
COC(=O)[C@]12C[C@H](CC(=O)N3CCOCC3)C(=O)N(Cc3ccco3)C1=C[C@H](C(C)C)O[C@@H]2C1CC1	-0.3	6.6	2.2	-6.5	-0.5	x	x	x
C/C=C(\C)CN1CCN(c2ccccc2)CC1	-4.0	27.0*	-0.1	1.0	-1.0	0.2	-0.8	3.7
Cc1c(N2C(=O)CSC2c2ccccc2)c(=O)n(-c2ccccc2)n1C (centres undefined)	-8.5	-0.9	-0.9	-1.4	2.4	x	x	x
C=CCCC(=O)N[C@H]1CC[C@@]23CCCN2C(=O)CCC[C@H]3[C@H]1C	2.7	-2.4	0.5	2.5	-1.1	x	x	x
CCN(CC)c1ccc(N=Cc2ccc(N(CC)CC)cc2O)cc1	-37.5	15.1*	-24.8	-6.9	-2.1	6.2	-22.4	-6.2
O=C(NN1C(=O)/C(=C/c2ccc(O)c(O)c2)SC1=S)c1ccccc1	-43.0	30.0*	-28.6	-0.9	-2.6	11.8*	-41.7	54.2*
Cc1cc(C)cc(C(=O)OCCCN(C)C2CN(Cc3cn(Cc4cccc(F)c4)nn3)S(=O)(=O)C2)c1 (centres undefined)	0.1	3.9	2.7	-2.6	2.2	x	x	x
CC(CCc1ccccc1)NC(=O)c1cccc([N+](=O)[O-])c1 (centres undefined)	2.8	3.4	0.0	4.7	0.1	x	x	x
COc1cccc(-c2cnc3c(NC=O)cc(-c4ccoc4)cn23)c1	-55.4	13.5*	-41.6	-0.5	-2.2	1.4	-7.1	5.0
COC(=O)c1ccc(Cn2ccc3ccc(-c4ccc5ccn(C(=O)c6cccc(OC)c6)c5c4)cc32)cc1	-34.1	2.3	-15.6	2.0	-1.8	x	x	x
CCOc1ccccc1NC(=O)CN1CCC(NC(=O)c2ccccc2C)CC1	-4.7	20.7*	1.8	-4.5	-1.9	-2.1	10.6	-5.6
Cc1cccc[n+]1CCCCCCCCCC[n+]1ccccc1C	-0.2	21.3*	1.8	3.7	-2.1	0.0	0.1	-4.5
O=Cc1ccc(-n2cccn2)cc1	-2.8	0.6	2.4	2.6	-1.4	x	x	x
O=C(Cc1ccccc1)NC1CCCCN(Cc2ccc(Cl)cc2)C1=O (centres undefined)	8.7	10.2	2.6	0.8	3.0	x	x	x
COc1cccc(NC(=O)N2CCC(C(=O)Nc3ccc(C)cc3C)CC2)c1	2.0	37.6*	-0.3	3.8	-0.7	1.4	-7.1	-3.6
COc1ccc(CCNC(=O)C/C(C)=N/NC(=O)C2CCCCC2)cc1OC	-0.8	-2.2	2.1	2.6	8.4	x	x	x
CCOC(=O)c1c(C)n(CCNC(C)=O)c2ccc(OC)cc12	4.1	2.2	2.8	-1.9	2.1	x	x	x
COc1cc(C=c2c3ccccc3n3c2cc(-c2ccccc2)[n+]3C)cc(OC)c1OC	-188.1	29.0*	-127.8	-2.1	7.0	2.9	-10.4	48.2*
COc1cc(C(=O)c2nccc3cc(OC)c(OC)cc23)c([N+](=O)[O-])cc1OC	-10.7	32.8*	2.7	-1.9	28.0*	-0.4	1.4	44.8*
CC(=O)Nc1sc2c(c1-c1nc3ccccc3s1)CCOC2	i	-3.2	i	-0.9	-13.6	x	x	x
CCN(CC)c1ccc(C=Nn2c(C)nnc2C)cc1	2.6	7.1	6.1	-4.3	1.7	x	x	x
SMILES	PLCb3 inh	LEDGF integ inh	PLC-gamma1 inh	MBD2 inh	UHRF1 MBD2 ctr	IN multimer act	TRFRET interf	LEDGF integ conf
O=C(O)c1cccc(-n2cccc2/C=C/[N+](=O)[O-])c1	-40.2	36.2*	-17.6	21.3*	73.5*	13.9*	-70.1	40.4*
Cn1c(=O)c2c(-c3ccccc3)n(-c3ccc(N)cc3)cc2n(C)c1=O	-34.0	40.0*	-19.3	-1.9	15.0	7.3	-25.9	11.4
CCCCn1c(N)c(N(CCOC)C(=O)c2ccc(N3CCCC3)c([N+](=O)[O-])c2)c(=O)[nH]c1=O	-7.5	27.5*	-3.8	-6.8	-6.9	0.4	-1.9	2.3
COc1ccc(CNC(=O)c2sc3nc(C)c(Cl)c(C)c3c2N)cc1	-431.1	1.1	-317.7	-7.2	-3.1	x	x	x
COC(=O)[C@]12C[C@H](CC(=O)N3CCCCC3)C(=O)N(Cc3cccc4ccccc34)C1=C[C@H](C(C)(C)C)O[C@@H]2C	3.0	-0.8	-1.2	0.1	-0.8	x	x	x
CCOC(=O)N1CCN(C(=O)COc2ccc(S(=O)(=O)NC3CCCCC3)cc2C)CC1	-0.9	15.7*	-0.5	-7.5	-0.5	2.0	-7.1	-2.3
O=c1c2ccccc2c(=O)n2n1Cc1ccccc1C2	-5.2	-1.8	0.4	-0.3	0.3	x	x	x
Cc1cc(C)n2nc(-c3ccsc3-n3c(C)ccc3C)cc2n1	-80.2	24.1*	-55.9	-0.1	0.1	4.1	-20.6	20.2*
Cc1ccc(-c2cc3nc(C)cc(C)n3n2)cc1	-61.4	-2.0	-43.1	-2.0	2.5	x	x	x
COc1ccc(-c2c(-c3cc(OC)cc(OC)c3)n(C)c3ccc(-c4ccc(OC)nc4)cc23)cc1	-8.0	18.5*	-5.4	3.0	0.8	1.1	-5.3	-4.9
CCCc1cc(=O)[nH]c(SCC(=O)NC(=O)OCC)n1	1.1	25.4*	2.0	-6.3	-2.2	1.1	-5.2	-10.3
O=C1C2C(C(=O)N1/N=C/c1cc([N+](=O)[O-])c(O)cc1O)C1C=CC2C12CC2 (centres undefined)	0.4	18.2*	28.9*	1.5	14.7	7.4	-37.2	19.7*
O=C(C1CCC1)n1ccc2ccc(-c3ccc4ccn(Cc5ccccc5)c4c3)cc21	-6.8	2.6	-4.5	0.5	0.0	x	x	x
CCN(CC)c1ccc(C=Nc2ccc(N(C)C)cc2)c(O)c1	-45.6	33.9*	-38.1	-6.5	11.1	12.7*	-44.7	3.6
COc1cc(C(=O)c2ccccc2)c([N+](=O)[O-])cc1OC	2.0	0.6	-41.4	2.4	2.9	x	x	x
COc1ccc(-c2cc(-c3nnc(SCC(=O)Nc4nccs4)n3N)[nH]n2)cc1	3.3	-0.9	2.7	3.1	1.0	x	x	x
